Laboratory results taken from the supplement of paper PMC10849652.
The full data set covers some 7,900 targets. This sample favours those with a hit. About 0.6% of all pairs of compound and target were hits.

Experiments:
Test in all cases: log2 fold change, soluble protein after heating vs DMSO (PISA); higher = thermal stabilisation; K562 cells, 10 uM, 30 min; active = over 0.2 and 3.5 SD of the protein, either way, in both replicates (recomputed)
[1] = compound: C1=CC=C(C=C1)[C@H](COC2=CC3=C(C=C2)NC(=O)N3)NC(=O)C4=CC=CN(C4=O)CC5=CC(=C(C=C5)F)F
Method in brief: (§1)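 Soluble protein was quantified by TMTpro 16plex LC-MS/MS after channel sums were equalised. It was obtained as the supernatant after 21,000xg for 90 min from pooled aliquots of K562 cells (2×10^6 cells/mL, 10 μM compound, 30 min) heated for 3 min across 48°C-58°C and extracted in PBS with 0.5% NP-40 at 4°C. Thermal stability values are relative to control samples and come from duplicates. They are given as log2 fold changes.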

[2] = compound: CC1=C(SC2=C1C(=N[C@H](C3=NN=C(N32)C)CC(=O)N)C4=CC=C(C=C4)Cl)C
Method in brief: as §1

[3] = compound: CC1=C2C(=CC=C1)N=C(N(C2=O)C3=CC=CC=C3C)CN4C=NC5=C(N=CN=C54)N
Method in brief: as §1

[4] = compound: Cc1sc2c(c1C)C(c1ccc(Cl)cc1)=N[C@@H](CC(=O)OC(C)(C)C)c1nnc(C)n1-2
Method in brief: as §1

[5] = compound: c1ccc([C@@H]2C[C@H]2NC2CCNCC2)cc1
Method in brief: as §1

Measured: log2 fold change

CELF2 isoform 3 (UniProt O95319)
inactive: [1] -0.005 | [2] 0.119 | [3] 0.013 | [4] 0.071 | [5] -0.014

COCH (UniProt O43405)
inactive: [1] 0.006 | [2] 0.061 | [3] -0.193 | [4] 0.144 | [5] 0.006

CCM2 isoform 2 (UniProt Q9BSQ5)
inactive: [1] 0.013 | [2] 0.144 | [3] 0.046 | [4] -0.161 | [5] -0.046

CS (UniProt F8VU34)
inactive: [1] -0.03

CASC3 (UniProt O15234)
Chain of UniProt O15234 (O15234 whole entry, looked up): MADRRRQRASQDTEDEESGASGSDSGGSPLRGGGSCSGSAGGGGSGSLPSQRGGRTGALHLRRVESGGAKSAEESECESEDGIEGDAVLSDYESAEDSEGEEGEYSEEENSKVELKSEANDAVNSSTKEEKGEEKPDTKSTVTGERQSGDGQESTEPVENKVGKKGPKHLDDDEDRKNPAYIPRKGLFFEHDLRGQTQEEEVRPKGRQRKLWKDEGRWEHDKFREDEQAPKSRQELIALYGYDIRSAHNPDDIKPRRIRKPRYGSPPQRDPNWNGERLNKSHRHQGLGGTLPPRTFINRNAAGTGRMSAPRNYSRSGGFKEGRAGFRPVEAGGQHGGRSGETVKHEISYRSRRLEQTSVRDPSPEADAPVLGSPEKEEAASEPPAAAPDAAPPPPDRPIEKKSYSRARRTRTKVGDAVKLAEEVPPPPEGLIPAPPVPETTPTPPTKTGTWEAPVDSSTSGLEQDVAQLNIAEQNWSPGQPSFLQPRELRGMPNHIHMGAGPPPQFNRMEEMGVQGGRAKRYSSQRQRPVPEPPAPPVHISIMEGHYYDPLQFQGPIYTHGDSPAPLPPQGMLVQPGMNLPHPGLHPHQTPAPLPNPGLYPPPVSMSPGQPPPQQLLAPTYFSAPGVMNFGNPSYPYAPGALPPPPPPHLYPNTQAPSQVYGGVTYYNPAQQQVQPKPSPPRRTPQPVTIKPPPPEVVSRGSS
inactive: [1] 0.02 | [2] 0.044 | [3] 0.015 | [4] 0.244 | [5] 0.025

C16orf58 (UniProt Q96GQ5)
inactive: [1] 0.023 | [2] 0.025 | [3] 0.088 | [4] -0.042 | [5] 0.013

COX5A (UniProt P20674)
inactive: [1] 0.016 | [2] 0.059 | [3] 0.037 | [4] -0.075 | [5] -0.043

CIZ1 (UniProt Q9ULV3)
inactive: [1] 0.021 | [2] 0.047 | [3] 0.025 | [4] 0.062 | [5] 0.029

CA8 (UniProt P35219)
inactive: [1] 0.006 | [2] 0.059 | [3] 0.052 | [4] 0.025 | [5] -0.045

C4A (UniProt P0C0L4)
Chain of UniProt P0C0L4 (P0C0L4 whole entry, looked up): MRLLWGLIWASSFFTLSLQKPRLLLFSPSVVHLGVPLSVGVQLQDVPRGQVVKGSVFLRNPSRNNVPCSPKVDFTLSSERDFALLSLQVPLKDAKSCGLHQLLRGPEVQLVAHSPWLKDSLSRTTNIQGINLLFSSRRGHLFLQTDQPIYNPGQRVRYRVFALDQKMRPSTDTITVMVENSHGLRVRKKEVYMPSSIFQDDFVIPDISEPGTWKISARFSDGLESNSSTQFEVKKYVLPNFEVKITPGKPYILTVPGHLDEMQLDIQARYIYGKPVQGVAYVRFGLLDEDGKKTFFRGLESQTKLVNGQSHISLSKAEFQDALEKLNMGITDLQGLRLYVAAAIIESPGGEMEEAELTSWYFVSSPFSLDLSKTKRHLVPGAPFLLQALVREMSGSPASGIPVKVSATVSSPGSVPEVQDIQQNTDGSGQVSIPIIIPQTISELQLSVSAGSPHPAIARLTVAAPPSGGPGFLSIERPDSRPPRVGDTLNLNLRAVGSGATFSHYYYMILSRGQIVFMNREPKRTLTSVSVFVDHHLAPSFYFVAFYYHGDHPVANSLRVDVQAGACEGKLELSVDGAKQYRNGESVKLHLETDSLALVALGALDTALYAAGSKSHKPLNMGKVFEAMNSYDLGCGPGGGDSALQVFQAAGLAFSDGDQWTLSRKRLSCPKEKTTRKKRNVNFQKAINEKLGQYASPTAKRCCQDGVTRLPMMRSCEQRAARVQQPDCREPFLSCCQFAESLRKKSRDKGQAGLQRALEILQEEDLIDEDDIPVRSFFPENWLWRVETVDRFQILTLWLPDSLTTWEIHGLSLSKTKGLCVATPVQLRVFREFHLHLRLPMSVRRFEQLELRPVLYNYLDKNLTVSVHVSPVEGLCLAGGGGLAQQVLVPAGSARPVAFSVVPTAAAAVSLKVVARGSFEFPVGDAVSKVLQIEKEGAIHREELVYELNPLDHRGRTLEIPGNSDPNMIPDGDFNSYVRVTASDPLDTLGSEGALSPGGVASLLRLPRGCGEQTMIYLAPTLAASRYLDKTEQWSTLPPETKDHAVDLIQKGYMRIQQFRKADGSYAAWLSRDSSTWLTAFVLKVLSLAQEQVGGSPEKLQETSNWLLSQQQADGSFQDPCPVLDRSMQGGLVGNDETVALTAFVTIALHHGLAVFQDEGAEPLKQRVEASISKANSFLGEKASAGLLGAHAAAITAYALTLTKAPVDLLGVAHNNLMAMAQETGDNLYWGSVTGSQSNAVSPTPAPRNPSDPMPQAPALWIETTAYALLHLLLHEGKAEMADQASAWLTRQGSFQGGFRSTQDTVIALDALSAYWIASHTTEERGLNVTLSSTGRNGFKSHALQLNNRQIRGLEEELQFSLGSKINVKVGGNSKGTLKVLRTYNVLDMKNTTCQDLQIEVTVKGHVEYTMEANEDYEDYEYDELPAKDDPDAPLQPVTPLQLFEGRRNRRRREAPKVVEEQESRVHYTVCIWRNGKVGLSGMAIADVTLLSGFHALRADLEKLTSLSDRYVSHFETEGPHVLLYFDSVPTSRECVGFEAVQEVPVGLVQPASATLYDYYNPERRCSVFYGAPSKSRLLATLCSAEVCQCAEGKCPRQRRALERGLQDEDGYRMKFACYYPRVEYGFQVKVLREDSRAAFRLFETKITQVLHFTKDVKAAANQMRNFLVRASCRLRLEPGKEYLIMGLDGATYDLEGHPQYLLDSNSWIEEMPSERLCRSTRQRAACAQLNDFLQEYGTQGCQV
inactive: [1] -0.158 | [2] -0.067 | [3] 0.127 | [4] -0.101 | [5] -0.01

CEMIP2 (UniProt Q9UHN6)
inactive: [1] -0.03 | [2] -0.017 | [3] 0.08 | [4] -0.04 | [5] 0.081

CBX5 (UniProt P45973)
inactive: [1] -0.001 | [2] 0.029 | [3] 0.05 | [4] 0.016 | [5] 0.008

CLUH, A0A494C0R8
inactive: [1] -0.121 | [2] -0.004 | [3] 0.025 | [4] 0.152 | [5] 0.096

CASP3 (UniProt P42574)
inactive: [1] 0.018 | [2] 0.004 | [3] -0.005 | [4] -0.055 | [5] 0.003

CNOT4 isoform 6 (UniProt O95628)
inactive: [1] -0.019 | [2] 0.012 | [3] 0.068 | [4] -0.01 | [5] 0.018

CSNK1A1 isoform 3 (UniProt P48729)
inactive: [1] -0.061

CS (UniProt O75390)
Chain of UniProt O75390 (O75390 whole entry, looked up): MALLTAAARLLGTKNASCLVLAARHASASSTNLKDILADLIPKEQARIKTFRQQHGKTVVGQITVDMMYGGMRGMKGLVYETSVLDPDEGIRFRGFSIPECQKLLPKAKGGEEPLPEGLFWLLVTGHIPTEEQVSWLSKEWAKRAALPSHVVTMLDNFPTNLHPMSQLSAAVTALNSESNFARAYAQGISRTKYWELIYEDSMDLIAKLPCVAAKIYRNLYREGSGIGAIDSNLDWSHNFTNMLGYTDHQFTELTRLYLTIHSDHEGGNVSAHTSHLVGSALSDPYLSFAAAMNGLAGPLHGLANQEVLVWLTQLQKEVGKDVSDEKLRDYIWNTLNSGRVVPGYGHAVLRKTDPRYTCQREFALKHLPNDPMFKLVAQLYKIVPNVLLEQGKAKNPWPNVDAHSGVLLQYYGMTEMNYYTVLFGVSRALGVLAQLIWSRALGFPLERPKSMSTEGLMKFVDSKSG
inactive: [1] -0.043 | [2] 0.089 | [3] 0.053 | [4] -0.015 | [5] -0.016

COX5B (UniProt P10606)
Chain of UniProt P10606 (P10606 whole entry, looked up): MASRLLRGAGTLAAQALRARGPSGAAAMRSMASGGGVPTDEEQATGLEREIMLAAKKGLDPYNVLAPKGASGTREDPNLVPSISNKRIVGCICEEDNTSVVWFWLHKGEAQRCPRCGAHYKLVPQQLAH
inactive: [1] 0.015 | [2] 0.104 | [3] -0.006 | [4] -0.126 | [5] -0.099

CCDC59 (UniProt Q9P031)
inactive: [1] 0.012 | [2] -0.177 | [3] -0.214 | [4] 0.165 | [5] 0.052

CNTN4 (UniProt Q8IWV2)
inactive: [1] 0.093 | [2] 0.154 | [3] 0.103 | [4] -0.075 | [5] -0.106

CBX1 (UniProt P83916)
inactive: [1] 0.003 | [2] 0.026 | [3] 0.023 | [4] -0.003 | [5] 0.031

CDK16 isoform 2 (UniProt Q00536)
inactive: [1] -0.009 | [2] 0.026 | [3] 0.043 | [4] -0.014 | [5] -0.074

CDKN2AIP (UniProt Q9NXV6)
Chain of UniProt Q9NXV6 (Q9NXV6 whole entry, looked up): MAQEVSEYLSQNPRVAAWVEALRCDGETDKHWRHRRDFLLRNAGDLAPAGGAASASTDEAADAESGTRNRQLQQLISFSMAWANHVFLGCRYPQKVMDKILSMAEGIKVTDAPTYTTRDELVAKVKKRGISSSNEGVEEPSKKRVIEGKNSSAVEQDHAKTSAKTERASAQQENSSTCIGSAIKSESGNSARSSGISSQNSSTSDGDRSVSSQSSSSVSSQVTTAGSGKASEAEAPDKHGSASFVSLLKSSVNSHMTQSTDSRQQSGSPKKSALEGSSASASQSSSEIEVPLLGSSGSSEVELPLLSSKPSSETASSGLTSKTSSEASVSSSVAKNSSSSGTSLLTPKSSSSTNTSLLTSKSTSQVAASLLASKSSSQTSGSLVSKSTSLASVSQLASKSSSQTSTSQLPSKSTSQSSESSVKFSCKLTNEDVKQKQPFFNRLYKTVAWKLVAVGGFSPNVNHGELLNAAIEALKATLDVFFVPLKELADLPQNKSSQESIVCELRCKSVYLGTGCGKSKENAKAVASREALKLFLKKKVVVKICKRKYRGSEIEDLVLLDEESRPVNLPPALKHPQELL
inactive: [1] -0.036 | [2] -0.044 | [3] -0.008 | [4] 0.021 | [5] -0.014

CD68 (UniProt P34810)
inactive: [1] 0.021

CLPP (UniProt Q16740)
inactive: [1] 0.037 | [2] 0.153 | [3] 0.093 | [4] -0.124 | [5] 0.008

CLINT1 isoform 3 (UniProt Q14677)
inactive: [1] 0.053 | [2] -0.039 | [3] -0.01 | [4] 0.046 | [5] 0.044

CCNDBP1 (UniProt O95273)
inactive: [1] 0.023 | [2] -0.118 | [3] 0.182 | [4] 0.007 | [5] 0.047

CNN3 (UniProt Q15417)
inactive: [1] -0.015 | [2] 0.18 | [3] 0.079 | [4] 0.035 | [5] 0.03

CCNB1 (UniProt P14635)
inactive: [1] -0.004 | [2] 0.036 | [3] 0.015 | [4] -0.007 | [5] 0.026

CASP7 isoform 3 (UniProt P55210)
inactive: [1] 0.12

CLSPN (UniProt Q9HAW4)
inactive: [1] 0.002 | [2] -0.009 | [3] -0.043 | [4] -0.004 | [5] 0.036

COX7B (UniProt P24311)
inactive: [1] -0.003 | [2] 0.001 | [3] 0.063 | [4] -0.018 | [5] 0.018

CSNK2B (UniProt P67870)
inactive: [1] -0.047 | [2] 0.043 | [3] 0 | [4] -0.028 | [5] 0.018

CEPT1 (UniProt Q9Y6K0)
inactive: [1] -0.064 | [2] 0.105 | [3] 0.074 | [4] -0.121 | [5] -0.054

CLPTM1L (UniProt Q96KA5)
inactive: [1] -0.011 | [2] 0.013 | [3] 0.024 | [4] -0.145 | [5] 0.01

CLCN3 isoform 2 (UniProt P51790)
inactive: [1] 0.044 | [2] -0.006 | [3] -0.014 | [4] -0.021 | [5] 0.013

CD53 (UniProt P19397)
Chain of UniProt P19397 (P19397 whole entry, looked up): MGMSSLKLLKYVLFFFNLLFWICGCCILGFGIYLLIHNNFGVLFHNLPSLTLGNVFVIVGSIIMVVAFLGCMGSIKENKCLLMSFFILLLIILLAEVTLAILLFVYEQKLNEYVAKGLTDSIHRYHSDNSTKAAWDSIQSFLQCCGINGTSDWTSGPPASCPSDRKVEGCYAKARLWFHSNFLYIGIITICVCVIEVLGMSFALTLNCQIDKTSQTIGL
inactive: [1] -0.05 | [2] 0.142 | [3] 0.106 | [4] 0.083 | [5] 0.014

CDK6 (UniProt Q00534)
inactive: [1] -0.005 | [2] -0.002 | [3] 0.005 | [4] -0.036 | [5] -0.055

CDC26 (UniProt Q8NHZ8)
inactive: [1] 0.05 | [2] 0.027 | [3] -0.346 | [4] -0.038 | [5] 0.022

COX20 isoform 2 (UniProt Q5RI15)
inactive: [1] 0.071 | [2] 0.05 | [3] 0 | [4] -0.022 | [5] 0.042

CDC37L1 (UniProt Q7L3B6)
Chain of UniProt Q7L3B6 (Q7L3B6 whole entry, looked up): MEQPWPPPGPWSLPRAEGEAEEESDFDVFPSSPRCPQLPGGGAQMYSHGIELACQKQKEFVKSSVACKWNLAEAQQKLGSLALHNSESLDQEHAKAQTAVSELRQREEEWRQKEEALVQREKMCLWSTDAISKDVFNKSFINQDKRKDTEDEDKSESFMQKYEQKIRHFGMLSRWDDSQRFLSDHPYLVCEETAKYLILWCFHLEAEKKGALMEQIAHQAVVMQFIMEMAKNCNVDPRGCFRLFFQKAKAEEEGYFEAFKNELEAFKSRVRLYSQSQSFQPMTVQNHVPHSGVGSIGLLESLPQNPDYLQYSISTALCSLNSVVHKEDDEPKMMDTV
inactive: [1] -0.009 | [2] 0.026 | [3] 0.087 | [4] 0.337 | [5] 0.02

CRMP1 isoform 2 (UniProt Q14194)
inactive: [1] -0.014 | [2] 0.074 | [3] -0.066 | [4] 0.002 | [5] -0.006

CLN3 (UniProt Q13286)
inactive: [1] 0.005 | [2] -0.032 | [3] -0.315 | [4] -0.119 | [5] 0.087

COX15 (UniProt Q7KZN9)
Chain of UniProt Q7KZN9 (Q7KZN9 whole entry, looked up): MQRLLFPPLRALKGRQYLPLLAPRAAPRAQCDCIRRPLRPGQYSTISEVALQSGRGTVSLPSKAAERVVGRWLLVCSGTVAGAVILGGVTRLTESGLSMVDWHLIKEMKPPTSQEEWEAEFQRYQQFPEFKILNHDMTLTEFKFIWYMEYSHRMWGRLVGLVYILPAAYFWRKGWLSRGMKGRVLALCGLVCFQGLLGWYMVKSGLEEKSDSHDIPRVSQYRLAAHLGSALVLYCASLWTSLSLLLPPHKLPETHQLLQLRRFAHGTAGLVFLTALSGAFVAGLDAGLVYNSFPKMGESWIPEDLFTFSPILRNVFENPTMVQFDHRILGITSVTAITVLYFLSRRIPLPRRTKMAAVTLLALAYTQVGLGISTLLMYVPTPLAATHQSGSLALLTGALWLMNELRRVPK
inactive: [1] -0.027 | [2] 0.071 | [3] 0.036 | [4] -0.013 | [5] -0.02

CLPX (UniProt O76031)
inactive: [1] 0.011 | [2] -0.02 | [3] 0.013 | [4] -0.035 | [5] 0.048

CNN2 (UniProt Q99439)
inactive: [1] -0.061 | [2] 0.011 | [3] 0.039 | [4] 0.007 | [5] 0.01

CSNK2A2 (UniProt P19784)
inactive: [1] -0.025 | [2] 0.08 | [3] 0.052 | [4] 0.028 | [5] 0.012

CHKA (UniProt P35790)
inactive: [1] -0.055 | [2] -0.023 | [3] 0.124 | [4] -0.004 | [5] 0.19

CCND3 (UniProt P30281)
inactive: [1] -0.105 | [2] -0.015 | [3] 0.121 | [4] 0.033 | [5] 0.053

CHD3 isoform 3 (UniProt Q12873)
inactive: [1] -0.104 | [2] 0.038 | [3] 0.069 | [4] -0.038 | [5] 0.087

COPS3 (UniProt Q9UNS2)
Chain of UniProt Q9UNS2 (Q9UNS2 whole entry, looked up): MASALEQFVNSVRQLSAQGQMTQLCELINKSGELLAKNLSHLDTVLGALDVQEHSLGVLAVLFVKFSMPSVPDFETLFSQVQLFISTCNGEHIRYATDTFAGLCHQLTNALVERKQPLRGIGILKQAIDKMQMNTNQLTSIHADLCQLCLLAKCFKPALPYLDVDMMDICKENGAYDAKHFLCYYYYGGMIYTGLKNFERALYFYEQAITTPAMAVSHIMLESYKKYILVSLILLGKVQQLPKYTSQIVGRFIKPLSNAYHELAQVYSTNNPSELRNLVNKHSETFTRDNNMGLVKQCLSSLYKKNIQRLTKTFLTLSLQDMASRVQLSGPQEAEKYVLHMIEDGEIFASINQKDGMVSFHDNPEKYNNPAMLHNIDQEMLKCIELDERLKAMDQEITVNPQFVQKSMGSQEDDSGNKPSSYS
inactive: [1] 0.011 | [2] 0.001 | [3] 0 | [4] -0.007 | [5] -0.005

CRKL (UniProt P46109)
inactive: [1] 0.01 | [2] 0.041 | [3] 0.032 | [4] 0.016 | [5] -0.002

CPD (UniProt O75976)
inactive: [1] 0.008 | [2] 0.014 | [3] 0.044 | [4] -0.013 | [5] 0.053

CLCN7 (UniProt P51798)
inactive: [1] -0.018 | [2] 0.024 | [3] -0.054 | [4] 0.024 | [5] -0.032

CSNK1D (UniProt P48730)
inactive: [1] -0.08 | [2] -0.067 | [3] -0.192 | [4] -0.011 | [5] -0.015
